Bioassay records from PubChem.
Six1-Eya2 blk – blocks human Six1 binding to Eya2. Q15475+O00167. AlphaScreen GST-Six1/His-Eya2 binding, biochemical; hits give low values. activity change, % (test concentration not listed). actives 0.56% (n = 360,000). AID 651725; in the data active = activity change below about -65%; inconclusive = mostly about -30% to -63%; note: % is set by controls: 0 for no effect and ±100 for the full control effect
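Homogeneous AlphaScreen proximity assay pairing GST-Six1 with His-tagged Eya2 (added as 5X mix: 250 nM and 500 nM) in 50 mM Tris pH 8.0, 300 mM NaCl, 1 mM TCEP. Glutathione donor and nickel acceptor beads; 1 h, 37 °C, dark.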
Eya2 inh – blocks the phosphatase activity of human Eya2 | actives 0.006% (n = 330,000) | Potency, µM (series often up to 76.9 µM), without a hit: top-dose activity, negative = inhibition, usual class: inhibitors | recombinant Eya2, OMFP fluorescence dephosphorylation (OMFP is methylfluorescein phosphate); note: potency is the fitted concentration of half-maximal effect; % is set by controls: 0 for no effect and ±100 for the full control effect
Target sequence (O00167 whole entry, looked up): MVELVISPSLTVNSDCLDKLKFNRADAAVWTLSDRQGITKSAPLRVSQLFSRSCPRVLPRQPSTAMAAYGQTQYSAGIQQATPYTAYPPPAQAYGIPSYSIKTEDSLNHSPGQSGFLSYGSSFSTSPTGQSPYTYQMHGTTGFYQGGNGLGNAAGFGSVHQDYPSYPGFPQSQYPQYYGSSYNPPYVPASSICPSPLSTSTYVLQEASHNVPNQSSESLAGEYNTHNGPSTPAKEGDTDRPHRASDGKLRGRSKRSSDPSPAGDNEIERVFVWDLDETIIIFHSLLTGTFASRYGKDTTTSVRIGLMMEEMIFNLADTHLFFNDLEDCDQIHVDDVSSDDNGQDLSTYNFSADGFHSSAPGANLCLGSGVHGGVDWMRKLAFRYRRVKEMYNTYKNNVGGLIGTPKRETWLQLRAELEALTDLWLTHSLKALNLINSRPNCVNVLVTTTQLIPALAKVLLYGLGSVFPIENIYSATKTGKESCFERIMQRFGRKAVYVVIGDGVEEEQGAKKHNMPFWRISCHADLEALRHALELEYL
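Eya2 protein (added as 0.2 uM solution) was preincubated with compound for 10 min at ambient temperature in 50 mM HEPES pH 7.5, 50 mM NaCl, 5 uM MgCl2, 0.05% BSA, 1 mM DTT. OMFP (added at 50 uM) then reacted 10 min; fluorescence read at 485/525 nm.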
CtBP-E1A blk – blocks the CtBP interaction with E1A; actives 0.49% (n = 340,000); AlphaScreen GST-E1A/His-CtBP binding, 1536-well; hits give low values; activity change, % (test concentration not listed); AID 651724; in the data active = activity change below about -65%; inconclusive = mostly about -30% to -63%; note: % is set by controls: 0 for no effect and ±100 for the full control effect
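Steps: dispense buffer (Tris pH 8.0, NaCl 300 mM, TCEP 1 mM, BSA, Tween 20); add 5X protein mix (GST-E1A, His-CtBP, 125 nM each); pin 23 nL compound; 2 h at 37 °C, dark; add 5X beads (50 ug/mL); 1 h; read.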
MBNL1 CUG block – inhibitors of human MBNL1 binding to CUG repeat RNA | TR-FRET MBNL1-His/biotin-(CUG)12 binding, 665/545 ratio | Potency, µM (series often up to 57.5 µM), for inactives: at the top dose activity change, negative = inhibition, most hits filed as inhibitors | actives 0.036% (n = 280,000); active = well fitted inhibition curve with a large enough effect in the signal ratio, with a control signal flat, not every such curve was filed as active; inconclusive = small, poorly fitted or top-dose-only effect, or effect the other way, or a change in a side signal; inactive = no such curve, though single readings can be large or run the other way; the % refers to the signal ratio; note: potency is the fitted concentration of half-maximal effect; % is set by controls: 0 for no effect and ±100 for the full control effect
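MBNL1-His + Biotin-(CUG)12, cpd titration 92 nM–58 uM; Tb anti-His Ab 0.055 ng/ul, SA-XL665 5 nM (final); 60 min RT; ratiometric 665/545 nm, Ex 340 nm; normalized to buffer and full-complex controls.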
L3MBTL1 inh – blocks human L3MBTL1; Q9Y468; AlphaScreen L3MBTL1–H3K9me1 peptide binding; Potency, µM (titrated, usually from 57.1 µM), for inactives: top-dose activity, negative = inhibition, most hits filed as inhibitors; actives 0.66% (n = 230,000); note: potency is the fitted concentration of half-maximal effect; % is set by controls: 0 for no effect and ±100 for the full control effect; nearly all actives have a fitted effect of over 60% in size
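Read-out is AlphaScreen signal from streptavidin donor and nickel chelate acceptor beads (10 ug/mL final each) bridging L3MBTL1 (50 nM) and biotinylated K9-monomethylated H3(1-15) peptide (75 nM), after 30 min compound exposure at room temperature.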
CBFb RUNX1 block – CBF-beta/RUNX1 interaction disruption. AlphaScreen CBFb-His/RUNX1-biotin binding, biochemical. Potency, µM (titrated, usually from 59.8 µM), without a hit: at the top dose activity, negative = inhibition, usual class: inhibitors. 230,000 tested, under 10 active; note: % of control where 0% means no effect
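Room-temperature protein-protein interaction test with 30 nM each of His-tagged CBF-beta and biotinylated RUNX1, 15 min with compound, then 90 min with nickel plus streptavidin beads. Signal read in AlphaScreen mode.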
Active calls of the source: *; ? = inconclusive; . = not tested or not shown; [ ] = remark or other dose. An excerpt weighted towards active compounds, which were near 0.89% of everything screened. Unless noted, calls come from the whole dose curve; as a rule, active = well fitted curve in the direction sought with a large enough effect; inconclusive = small, poorly fitted or top-dose-only effect, or another doubt; inactive = no such curve, though single readings can be large; an effect the other way counts as inactive or inconclusive.

SMILES	Six1-Eya2 blk	Eya2 inh	CtBP-E1A blk	MBNL1 CUG block	L3MBTL1 inh	CBFb RUNX1 block
Oc1ccc(Br)cc1CNc1cccc2cccnc12	-27	-17%	-23	5%	-3%[2.29 µM]	.
Nc1nc2c(s1)CCc1c-2cnn1-c1ccccc1	-17	1%	.	?	32µM*	?
O=C(O)c1cc(O)c2c(c1)[C@H]([C@H]1c3cc(C(=O)O)cc(O)c3C(=O)c3c(O[C@@H]4O[C@H](CO)[C@@H](O)[C@H](O)[C@H]4O)cccc31)c1cccc(OC3O[C@H](CO)[C@@H](O)[C@H](O)[C@H]3O)c1C2=O (stereo partly drawn)	-74*	-25%	?	.	0.16µM*	.
Cc1ccc(C)c(N=Nc2ccc(O)c3ncccc23)c1	?	16%	?	6%	.	?
O=C(Nc1nc(-c2ccco2)c(-c2ccco2)s1)c1c(F)cccc1Cl	-25	-9%	.	.	?	.
O=C1CCN(Cc2ccc(Br)cc2)CCN1[C@H](CO)Cc1ccccc1	6	-5%	3	5%	-3%	.
CN(C)c1ccc(N=C/C=C2/N(C)c3ccccc3C2(C)C)cc1	-68*	-4%	.	?	?	?
O=C1C(=Cc2cn(-c3ccccc3)nc2-c2ccc(OCc3ccc(Cl)cc3)cc2)SC(=S)N1CCS(=O)(=O)O	-67*	.	?	.	.	.
O=C(COC(=O)Cc1ccccc1F)NC(=O)NC1CCCC1	-4	2%	.	.	4%	.
COc1cc2[nH]c(=S)nc(NCc3cccnc3)c2cc1OC	-69*	15%	-82*	-2%	.	.
CC1=Nc2ccccc2/C1=C/c1sc(=S)n(-c2cccc(C(=O)O)c2)c1O	?	?	-67*	14%	-7%	?
COc1ccc(/C=C/C(=O)NC(=S)Nc2ccc(S(=O)(=O)Nc3ccc(OC)nn3)cc2)cc1	?	-15%	-77*	.	-8%	1%
CNC(=O)c1cc(Oc2ccc(NC(=O)Nc3ccc(Cl)c(C(F)(F)F)c3)cc2)ccn1	1	0%	1	.	2%	.
CCCC[N+](CC#Cc1ccccc1)(CCCC)CCCS(=O)(=O)[O-]	8	5%	-12	-9%	.	2%
O=C(Nc1nc(-c2ccccn2)cs1)c1ccco1	-79*	0%	-93*	33%	.	?
CC(C)[C@@H](CC(=O)N[C@@H]1CCCC[C@H]1C(=O)N[C@H](CC(=O)N[C@@H](CCC(=O)O)CC(=O)O)Cc1c[nH]c2ccccc12)NC(=O)C[C@H](CO)NC(=O)[C@@H]1CCCC[C@H]1N	.	.	.	.	.	6%
CCCc1cc(=O)n2[nH]c(SCc3ccc(Cl)cc3)nc2n1	0	12%	-22	-2%	.	.
COc1cc(/C=C2\C(C)=C(C#N)c3nc(N)c(C#N)c(C)c32)ccc1OCC(=O)O	-73*	-1%	-18	?	?	-14%
C[C@@H](c1ccccc1)N1C(=O)[C@H]2[C@@H]3[C@H](O)C=CC(=O)[C@H]3CC[C@H]2C1=O	.	.	.	.	.	16%[13.1 µM]
C/C(=N\Nc1ncc(Cl)cc1Cl)c1ccccn1	-87*	-7%	-66*	-2%	-23%	?
CCCC(=O)NC(c1ccccc1)c1ccc2cccnc2c1O (stereo not drawn)	-66*	11%	-91*	25%	?	.
Cc1ccc(S(C)(=O)=O)cc1C(=O)N1CC(C(N)=O)Oc2ccccc21 (stereo not drawn)	-4	0%	-2	-7%	.	.
CC1=NN(c2ccc(C(=O)OC(C)C)cc2)C(=O)/C1=C\C=C\c1ccco1	-13	-12%	-16	-8%	6.3µM*	1%
COc1ccccc1NC(=O)c1csc2c1CCCC2	15	-22%	21	-4%	10%	12%
COC(=O)c1ccccc1NC1=C/C(=N\S(=O)(=O)c2ccc(C(=O)O)cc2)c2ccccc2C1=O	?	0%	-80*	?	.	.
SMILES	Six1-Eya2 blk	Eya2 inh	CtBP-E1A blk	MBNL1 CUG block	L3MBTL1 inh	CBFb RUNX1 block
COc1ccc(Cc2nnc(NN)[nH]c2=O)cc1OC	-91*	-1%	1	2%	.	.
Cc1nonc1C(=O)N/N=C/c1ccc(O)cc1O	-90*	3%	.	2%	6%	6%
C[C@@]12CCC[C@H]1C1CC[C@H]3C[C@H](O)CC[C@]3(C)C1CC2 (stereo partly drawn)	.	.	.	.	.	3%
Oc1c(Br)cc(Br)cc1/C=N/n1c(-c2ccccc2)n[nH]c1=S	0	0%	.	23%	10%[2.29 µM]	.
O=C1/C(=C/C=C/c2ccco2)SC(=S)N1NS(=O)(=O)c1ccccc1	?	-28%	-15	7%	.	.
CCOC(=O)C1=C(COC(=O)/C=C/c2ccc(OC)cc2)NC(=O)NC1C (stereo not drawn)	5	5%	0	.	-6%	.
CCCCc1nc2c(c3c1C[C@H](C)OC3)CN(C(=O)N[C@@H](C)c1ccccc1)CC2	.	.	.	.	.	-10%[13.1 µM]
COC(=O)C(C(=O)OC)c1ccccc1NC(=O)OCc1ccccc1	7	.	-6	.	.	.
O=C1CC(c2ccco2)CC(O)=C1C=Nc1ccccc1-c1ccccc1 (stereo not drawn)	-2	0%	1	21%	.	-2%
O=C(Nc1ccc2nc3n(c(=O)c2c1)CCCC3)c1cncc(Br)c1	?	.	-65*	.	.	.
COc1ccc2c(c1)C(c1ccccc1OC)CC(=O)O2 (stereo not drawn)	.	.	.	.	.	-4%[89.1 µM]
O=C(NNC(=O)c1c(O)c2ccccc2[nH]c1=O)c1ccccc1Br	-75*	10%	?	-7%	.	.
CCOC(=O)Cc1nnc2c(Nc3ccc(Cl)cc3)nc3nonc3n12	4	-36%	-2	?	33%[11.4 µM]	3%
S=C(NCc1ccccc1)NCc1ccccc1Cl	-3	5%	-68*	-1%	.	.
Cc1ccc(NC(=O)CN(C)C(=O)c2cccc(-n3cccc3)c2)cc1	?	32%	-2	.	4µM*	.
Cc1ccccc1NC(=O)CSc1ccsc1[N+](=O)[O-]	?	-2%	-4	.	25µM*	?
COC(=O)C1CSC(C)(C)C(=O)N1 (stereo not drawn)	3	-18%	11	-5%	-2%	19%
O=C1C(=Cc2cn(-c3ccccc3)nc2-c2ccc(OCc3ccccc3F)cc2)SC(=S)N1CCS(=O)(=O)O	-70*	.	-15	.	.	.
CC(=O)C[C@H](O)CC(=O)[C@H]1OC(=O)CC/C=C\Cc2ccccc21	11	6%	0	.	1%	.
Nc1ncnc2oc(-c3ccco3)c(-c3ccco3)c12	?	5%	?	?	25µM*	.
